Source: the supplement of paper PMC6555819

tested on: FXR:RXRa (NR concentration 270 nM, RXRa partner concentration 90 nM); assay: PBM binding z-score (relative to random genomic background probes); higher = stronger binding; sequences stand for … in GC…GCGATTGACAGCGTAGAATGAAGG
Procedure, shortened: (§1)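 Scanned fluorescence from custom Agilent 4×180K protein-binding microarrays was regression-normalized. Binding z-scores use random background probes as reference. Ligand-free nuclear receptor dimers were incubated on the arrays for 1 h and detected with antibodies against each partner (one per run).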

Point of comparison: CAAACTAGGGCAAGAGGTCAAAGTCCGCTTCCCG, PBM binding z-score 5.03. Against it:
- TCTATTTGTTGAAGGGCAACCGACGAGTCCGTTT — lower, 0.938
- AGAACGAGGGCTCGCTGAGTTGATAGCAGAGTAG — lower, -0.628
- GATACAGGGTAAAGGCCAGAGTACGCGTATTGAT — lower, 0.103
- CCGACTGGGCCAAGGTCATTGATCAGTCAAAGCA — lower, 2.94
- CTTCAAAGTTCAACTAAGGTAACGTAAAGCACGC — higher, 7.28
- GCTATCAGTTGAAAGGGCAACCGAATGATTCTCG — lower, 0.0237
- ATCTCTAGGTAAAAGTTCCGTGAATCCCGAGGAT — lower, 0.485
- TCGAGTAGGTTGGTCGGGGCATTCAGCCAACATA — lower, 0.0024
- AGAATGATGTTACCAAAGATCAGGGAAACGCTTG — lower, -0.399
- CCTACTGGGCCAAACAGGTCATTGATGCCGATAA — lower, 0.606
- CCTACTTGGCCATCAGGTCATTGATATCAACGTT — lower, 2.95
- CCTTACGGGTCAAGGTTAAAGCACGGGTGGTACG — higher, 5.62
- TCTAGATGGTCACGGAGGTCACACACGACGGGTA — lower, 3.7
- TCTTGTAGATCAGCAGGTTAAGAAAGCTGGCCAA — lower, -0.00874
- ATCGGAAGGTCGAAGGTGAGTATACCCACCCGAA — lower, 2.14
- CCTTACGGGTCACGAGGATATAGCACGACGAGCG — higher, 6.44
- TCTTGTAGATCAACAGGAGGTTAGGAAAGATCGA — lower, -0.355
- CCTTACGGGTCACTGACGGGTTATAGCATTTGGA — higher, 5.28
- TCTGATAGGTCAACGATGGTCAGCTAATCTGCTA — higher, 5.29
- CAAACTAGGTCACAGAGGTCATAGTCCGTGCGTA — higher, 6.73
- TCTATTAGTTGAAGGGCAAACGACGAGTCCGTTT — lower, 0.768
- ATATGTAGGTTATCGGGTCGTTCAGTTTGCGCAT — lower, 1.16
- CCGACTGGGGCATACGGTTACCATAAGCCAGCCC — lower, -0.196
- ACTCGGAGGACAAAGATCAGAGCTACGCCAGTGA — lower, -0.308
- AGAATGAGGTTATACGTCGATCAGGGAAGAAAGT — lower, 2.16
- AGAATGAGGTTAAGCTCAGGGAAACAGAATACAT — lower, 2.88
- CGTCCAAGGTCATAGGAGGTCAGAGAAGACAGAT — higher, 8
- CGTCAAAGTTCAATTAAGGTAACGTAAAGCACGC — higher, 6.45
- CTCGAAAGGTCGTACTCAGGTGAGTATACCAAAC — higher, 5.55
- CTCGAAAGGTCGATTGAGGTGAGTATACGGATAA — lower, 4.35
- CTCGAAAGGTCGTGCTCAGGTGCGTATACCAAAC — lower, 4.69
- ATCTCTAGGTAAGACTCAGTTCACTGAAGAACGC — lower, 0.642
- CCTTACGCGTCACTGACAGGTTATAGCATTTGGA — lower, 0.188
- TTACCAATGTGAAAGGTCGTTGATGCACGCCTTG — lower, 1.7
- TAGCCTAGGTCATGCGGGCCAGAATAGTGTCGGC — lower, 4.39
- CCTTACGAGTCACGAGGTTATAGCACGACGAGCG — lower, 0.991
- AGAATGAGGTTATACGTAGAACAGGGAAGAAAGT — lower, 2.01
- CCTGCTGGGCCATCAGGTCATTGATATCAACGTT — lower, 1.15
- AGTCAAAGTTCACTAGCTAACGTAAGATTCAGCT — lower, 4.87

tested on: LXRa:RXRa (NR concentration 270 nM, RXRa partner concentration 90 nM); assay: as above
Procedure, shortened: as §1

Point of comparison: CCTTACGGGTCAAGGTTAAAGCACGGGTGGTACG, PBM binding z-score 3.83. Against it:
- TCTATTTGTTGAAGGGCAACCGACGAGTCCGTTT — lower, 1.22
- AGAACGAGGGCTCGCTGAGTTGATAGCAGAGTAG — lower, -0.88
- GATACAGGGTAAAGGCCAGAGTACGCGTATTGAT — lower, -0.0959
- CCGACTGGGCCAAGGTCATTGATCAGTCAAAGCA — lower, 2.76
- CTTCAAAGTTCAACTAAGGTAACGTAAAGCACGC — higher, 6.39
- GCTATCAGTTGAAAGGGCAACCGAATGATTCTCG — lower, 0.591
- ATCTCTAGGTAAAAGTTCCGTGAATCCCGAGGAT — lower, 0.395
- TCGAGTAGGTTGGTCGGGGCATTCAGCCAACATA — lower, -0.387
- AGAATGATGTTACCAAAGATCAGGGAAACGCTTG — lower, 0.968
- CCTACTGGGCCAAACAGGTCATTGATGCCGATAA — lower, 0.905
- CCTACTTGGCCATCAGGTCATTGATATCAACGTT — lower, 1.81
- TCTAGATGGTCACGGAGGTCACACACGACGGGTA — higher, 3.91
- CAAACTAGGGCAAGAGGTCAAAGTCCGCTTCCCG — higher, 5.04
- TCTTGTAGATCAGCAGGTTAAGAAAGCTGGCCAA — lower, 0.161
- ATCGGAAGGTCGAAGGTGAGTATACCCACCCGAA — lower, 1.54
- CCTTACGGGTCACGAGGATATAGCACGACGAGCG — higher, 4.11
- TCTTGTAGATCAACAGGAGGTTAGGAAAGATCGA — lower, -0.0525
- CCTTACGGGTCACTGACGGGTTATAGCATTTGGA — lower, 3.6
- TCTGATAGGTCAACGATGGTCAGCTAATCTGCTA — higher, 4.83
- CAAACTAGGTCACAGAGGTCATAGTCCGTGCGTA — higher, 6.13
- TCTATTAGTTGAAGGGCAAACGACGAGTCCGTTT — lower, 1.24
- ATATGTAGGTTATCGGGTCGTTCAGTTTGCGCAT — lower, 1.68
- CCGACTGGGGCATACGGTTACCATAAGCCAGCCC — lower, -0.252
- ACTCGGAGGACAAAGATCAGAGCTACGCCAGTGA — lower, -0.42
- AGAATGAGGTTATACGTCGATCAGGGAAGAAAGT — lower, 1.54
- AGAATGAGGTTAAGCTCAGGGAAACAGAATACAT — lower, 1.94
- CGTCCAAGGTCATAGGAGGTCAGAGAAGACAGAT — higher, 7.71
- CGTCAAAGTTCAATTAAGGTAACGTAAAGCACGC — higher, 5.3
- CTCGAAAGGTCGTACTCAGGTGAGTATACCAAAC — higher, 4
- CTCGAAAGGTCGATTGAGGTGAGTATACGGATAA — lower, 3.38
- CTCGAAAGGTCGTGCTCAGGTGCGTATACCAAAC — lower, 3.72
- ATCTCTAGGTAAGACTCAGTTCACTGAAGAACGC — lower, 0.841
- CCTTACGCGTCACTGACAGGTTATAGCATTTGGA — lower, 0.449
- TTACCAATGTGAAAGGTCGTTGATGCACGCCTTG — lower, 2.12
- TAGCCTAGGTCATGCGGGCCAGAATAGTGTCGGC — lower, 3.19
- CCTTACGAGTCACGAGGTTATAGCACGACGAGCG — lower, 1.29
- AGAATGAGGTTATACGTAGAACAGGGAAGAAAGT — lower, 1.58
- CCTGCTGGGCCATCAGGTCATTGATATCAACGTT — lower, 0.86
- AGTCAAAGTTCACTAGCTAACGTAAGATTCAGCT — higher, 4.82
